According to PubChem BioAssay (EPA / NIEHS):
Where “and” joins values, the source holds several entries; their conditions need not be identical. Equal values may be shown once. Inconclusive results are not listed. The source holds several records for some structures; these can differ, active in one and inactive in another. Calls of active or inactive are those of the source. How the source made its calls, unless noted: active means hit-call score of the fitted dose curve at least 0.9, where 1 is the maximum; inactive means score below 0.9.

Key:
[1] = molecular target: human RAR-related Orphan Receptor beta (RORb), RORB (gene 6096) (UniProt Q92753); assay: ATG_RORb_TRANS: Attagene TRANS-FACTORIAL HepG2 Assay for human RAR-related Orphan Receptor beta (RORb) (AID 2283010; active means hit-call score of the fitted dose curve at least 0.9, where 1 is the maximum)
Outline: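 HepG2 cells transiently transfected with GAL4-UAS reporter units expressing chimeric NR-Gal4 protein; reporter mRNA measured 24 h after dosing by RT-PCR, 6-FAM labelling and capillary electrophoresis. Gain-of-signal fitted relative to DMSO baseline.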

[2] = molecular target: Retinoic acid receptor RXR-alpha (Homo sapiens) (UniProt P19793); assay: ATG_RXRa_TRANS: Attagene TRANS-FACTORIAL HepG2 Assay for human Retinoid X Receptor alpha (RXRa) (AID 2283012; active means hit-call score of the fitted dose curve at least 0.9, where 1 is the maximum)
Outline: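 HepG2 cells transiently transfected with GAL4-UAS reporter units and chimeric RXRa-Gal4 protein, treated 24 h. Reporter mRNA measured by RT-PCR, fluorescent labelling, HpaI digestion and capillary electrophoresis. Induction fitted against DMSO.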

[3] = molecular target: human Retinoid X Receptor beta (RXRb), RXRB (gene 6257) (UniProt P28702); assay: ATG_RXRb_TRANS: Attagene TRANS-FACTORIAL HepG2 Assay for human Retinoid X Receptor beta (RXRb) (AID 2283013; active means hit-call score of the fitted dose curve at least 0.9, where 1 is the maximum)
Outline: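 HepG2 cells were transiently transfected with multiplexed GAL4-UAS reporters and a chimeric RXRb-Gal4 construct, then exposed for 24 h. Reporter mRNA was quantified by RT-PCR, FAM labeling, HpaI digestion and capillary electrophoresis; gain of signal was scored against DMSO.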

[4] = read-out: E-selectin (Homo sapiens) (UniProt P16581); assay: BSK_3C_Eselectin: BioMAP Diversity Plus: 3C Assay for Eselectin Biomarker Activity (AID 2283015); conditions: primary human endothelial cells (HUVEC); actives raise or lower the signal
Outline: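 Primary human umbilical vein endothelial cells (3C system) were dosed with chemical and cell-surface E-selectin measured by ELISA 24 h later. Bidirectional curve fitting used DMSO as negative control and baseline.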

[5] = read-out: Interleukin-1 alpha (IL1a), IL1A (gene 3552); assay: BSK_BE3C_IL1a: BioMAP Diversity Plus: BE3C Assay for Interleukin-1 alpha (IL1a) Biomarker Activity (AID 2283016); conditions: primary human bronchial epithelial cells; actives raise or lower the signal
Outline: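 Human primary bronchial epithelial cells, 24 h chemical exposure; IL-1a quantified by ELISA, fitted bidirectionally against DMSO. Cytotoxicity assessed in parallel by SRB total-protein staining at the time of measurement.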

[6] = read-out: Monocyte Chemoattractant Protein-1 (MCP1), CCL2 (gene 6347); assay: BSK_3C_MCP1: BioMAP Diversity Plus: 3C Assay for Monocyte Chemoattractant Protein-1 (MCP1) Biomarker Activity (AID 2283017); conditions: primary human endothelial cells (HUVEC); actives raise or lower the signal
Outline: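 Primary human umbilical vein endothelial cells (3C system) were exposed to test chemical for 24 h, after which MCP-1 was quantified by ELISA. Activity was fitted bidirectionally against DMSO as negative control and baseline.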

[7] = read-out: Monocyte Chemoattractant Protein-1 (MCP1), CCL2 (gene 6347); assay: BSK_4H_MCP1: BioMAP Diversity Plus: 4H Assay for Monocyte Chemoattractant Protein-1 (MCP1) Biomarker Activity (AID 2283018); conditions: primary human endothelial cells (HUVEC); actives raise or lower the signal
Outline: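 Human umbilical vein endothelial cells (4H system) exposed to chemicals for 24 h in 96-well format. MCP-1 measured by ELISA; bidirectional fitting against DMSO, with SRB total-protein staining in parallel cultures for cytotoxicity.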

[8] = read-out: Human Leukocyte Antigen - DR isotype (HLADR), HLA-DRA (gene 3122); assay: BSK_3C_HLADR: BioMAP Diversity Plus: 3C Assay for Human Leukocyte Antigen - DR isotype (HLADR) Biomarker Activity (AID 2283019); conditions: primary human endothelial cells (HUVEC); actives raise or lower the signal;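 on outcome: ELISA of cell-surface HLA-DR on HUVEC 24 h after dosing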
Outline: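 Primary human umbilical vein endothelial cells (3C system) were dosed with compound and cell-surface HLA-DR was quantified by ELISA at 24 h. Activity was fitted bidirectionally against DMSO as negative control and baseline.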

[9] = read-out: Interleukin-8 (IL8), CXCL8 (gene 3576); assay: BSK_3C_IL8: BioMAP Diversity Plus: 3C Assay for Interleukin-8 (IL8) Biomarker Activity (AID 2283020); conditions: primary human endothelial cells (HUVEC); actives raise or lower the signal
Outline: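 Primary human umbilical vein endothelial cells were dosed for 24 h. IL-8 was quantified by ELISA and fitted bidirectionally against DMSO. Cytotoxicity was assessed in parallel cultures by SRB staining at 560 nm.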

[10] = read-out: Monokine induced gamma interferon (MIG), CXCL9 (gene 4283); assay: BSK_3C_MIG: BioMAP Diversity Plus: 3C Assay for Monokine induced gamma interferon (MIG) Biomarker Activity (AID 2283021); conditions: primary human endothelial cells (HUVEC); actives raise or lower the signal;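 on AC50: MIG protein level measured by immunoassay in the treated endothelial cultures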
Outline: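 HUVEC primary endothelial cultures dosed with chemical; MIG quantified by ELISA at 24 h. Data fitted bidirectionally against DMSO control, with parallel SRB total-protein staining for cytotoxicity.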

[11] = molecular target: human Vitamin D Receptor (VDR), VDR (gene 7421) (UniProt P11473); assay: ATG_VDR_TRANS: Attagene TRANS-FACTORIAL HepG2 Assay for human Vitamin D Receptor (VDR) (AID 2283022; active means hit-call score of the fitted dose curve at least 0.9, where 1 is the maximum)
Outline: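 HepG2 cells were transiently transfected with multiple GAL4-UAS reporter units, so signal reflects exogenous chimeric receptor-Gal4 activity. After 24 h compound exposure, reporter mRNA was measured by RT-PCR, fluorescent labelling and capillary electrophoresis, fitted for gain of signal versus DMSO.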

[12] = BSK_3C_SRB: Viability Assessment in the BioMAP Diversity Plus: 3C Assay (AID 2283023); conditions: primary human endothelial cells (HUVEC);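 further: fitted both ways against DMSO so a hit may be signal rise or drop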
Outline: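 Primary human umbilical vein endothelial cells in the 3C system were read 24 h after compound dosing. Total protein was stained with 0.1% sulforhodamine B after 10% TCA fixation and read at 560 nm, with bidirectional fitting against DMSO as baseline.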

[13] = read-out: Matrix Metallopeptidase 1 (MMP1), MMP1 (gene 4312); assay: BSK_BE3C_MMP1: BioMAP Diversity Plus: BE3C Assay for Matrix Metallopeptidase 1 (MMP1) Biomarker Activity (AID 2283024); conditions: primary human bronchial epithelial cells; actives raise or lower the signal
Outline: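 Human primary bronchial epithelial cells (BE3C system) dosed for 24 h; MMP-1 quantified by ELISA. Bidirectional fit against DMSO; cytotoxicity tracked in parallel cultures by SRB total-protein staining.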

[14] = read-out: Pselectin, SELP (gene 6403); assay: BSK_4H_Pselectin: BioMAP Diversity Plus: 4H Assay for Pselectin Biomarker Activity (AID 2283026); conditions: primary human endothelial cells (HUVEC); actives raise or lower the signal
Outline: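 Primary human umbilical vein endothelial cells were treated 24 h, and cell-surface P-selectin was then quantified by ELISA. Bidirectional fit versus DMSO; cytotoxicity checked in parallel cultures by SRB total-protein staining.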

[15] = BSK_4H_SRB: Viability Assessment in the BioMAP Diversity Plus: 4H Assay (AID 2283027); conditions: primary human endothelial cells (HUVEC);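 further: cells exposed to compound for 24 h before staining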;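 on AC50: curves fitted both ways versus DMSO so AC50 may be loss or gain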
Outline: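 Human umbilical vein endothelial cells were dosed with chemical and, after 24 h, fixed with 10% TCA, stained with 0.1% sulforhodamine B, and read at 560 nm to give total protein as a cytotoxicity measure. Bidirectional fitting relative to DMSO control.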

[16] = BSK_BE3C_SRB: Viability Assessment in the BioMAP Diversity Plus: BE3C Assay (AID 2283028); conditions: primary human bronchial epithelial cells;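 on AC50: fitted both ways so AC50 may mark signal gain or loss versus DMSO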
Outline: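 Human primary bronchial epithelial cells were exposed to test chemicals for 24 h. Total protein in parallel cultures was then measured by staining with 0.1% sulforhodamine B after 10% TCA fixation, with absorbance read at 560 nm. Activity was fitted bidirectionally against DMSO.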

[17] = molecular target: human RAR-related Orphan Receptor gamma (RORg), RORC (gene 6097) (UniProt P51449); assay: ATG_RORg_TRANS: Attagene TRANS-FACTORIAL HepG2 Assay for human RAR-related Orphan Receptor gamma (RORg) (AID 2283011; active means hit-call score of the fitted dose curve at least 0.9, where 1 is the maximum)
Outline: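 Readout: reporter transcript induction (RT-PCR, fluorescent primer extension, capillary electrophoresis) after 24 h compound exposure of transiently transfected HepG2 cells carrying a RORg-Gal4 chimera and GAL4-UAS reporters; DMSO served as baseline, with increasing signal fitted.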

[18] = molecular target: human Thyroid Receptor alpha (THRa1), THRA (gene 7067) (UniProt P10827); assay: ATG_THRa1_TRANS: Attagene TRANS-FACTORIAL HepG2 Assay for human Thyroid Receptor alpha (THRa1) (AID 2283014; active means hit-call score of the fitted dose curve at least 0.9, where 1 is the maximum)
Outline: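 HepG2 cells transiently transfected with multiplexed GAL4-UAS reporter units for exogenous chimeric THRa1-Gal4; reporter mRNA measured 24 h after dosing by RT-PCR, 6-FAM labelling, HpaI digestion and capillary electrophoresis. Gain-of-signal fitted versus DMSO baseline.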

[19] = BSK_3C_Vis: BioMAP Diversity Plus: 3C Assay for Morphology Visualization (AID 2283025); conditions: primary human endothelial cells (HUVEC);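 further: fitted both ways so gain or loss versus DMSO counts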;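 on AC50: light microscopy image of cell morphology used as background control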
Outline: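 Human umbilical vein endothelial cell morphology was inspected by light microscopy 24 h after chemical dosing; scored bidirectionally relative to DMSO.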

Chain of human Retinoid X Receptor beta (RXRb), RXRB (gene 6257) (P28702 whole entry, looked up, the tested form may be a part): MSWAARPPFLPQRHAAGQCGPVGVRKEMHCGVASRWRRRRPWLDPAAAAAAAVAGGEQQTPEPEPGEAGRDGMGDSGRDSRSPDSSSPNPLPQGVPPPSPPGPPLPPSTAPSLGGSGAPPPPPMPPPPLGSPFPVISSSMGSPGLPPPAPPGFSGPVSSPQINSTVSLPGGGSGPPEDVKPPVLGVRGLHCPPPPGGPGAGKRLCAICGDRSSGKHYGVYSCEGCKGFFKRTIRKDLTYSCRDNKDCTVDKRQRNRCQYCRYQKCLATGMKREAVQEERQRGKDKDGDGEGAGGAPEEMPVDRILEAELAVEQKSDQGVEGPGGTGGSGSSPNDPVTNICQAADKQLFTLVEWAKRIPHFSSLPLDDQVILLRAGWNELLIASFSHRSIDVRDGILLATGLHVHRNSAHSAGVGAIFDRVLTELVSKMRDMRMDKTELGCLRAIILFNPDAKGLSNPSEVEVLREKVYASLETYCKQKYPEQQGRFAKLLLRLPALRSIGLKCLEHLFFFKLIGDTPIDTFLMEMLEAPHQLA
Chain of Retinoic acid receptor RXR-alpha (Homo sapiens) (P19793 whole entry, looked up, the tested form may be a part): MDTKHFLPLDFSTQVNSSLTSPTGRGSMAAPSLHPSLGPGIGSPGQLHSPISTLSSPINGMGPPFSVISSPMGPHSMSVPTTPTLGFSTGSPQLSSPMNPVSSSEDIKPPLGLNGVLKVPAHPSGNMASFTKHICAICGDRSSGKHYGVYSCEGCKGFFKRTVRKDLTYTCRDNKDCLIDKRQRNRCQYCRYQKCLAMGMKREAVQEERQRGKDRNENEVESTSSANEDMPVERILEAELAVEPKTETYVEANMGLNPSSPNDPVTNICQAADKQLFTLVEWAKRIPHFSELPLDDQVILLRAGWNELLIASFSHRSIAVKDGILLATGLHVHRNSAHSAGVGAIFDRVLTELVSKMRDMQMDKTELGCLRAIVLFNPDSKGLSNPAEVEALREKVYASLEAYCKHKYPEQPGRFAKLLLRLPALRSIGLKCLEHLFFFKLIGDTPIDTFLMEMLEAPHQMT
Chain of human Vitamin D Receptor (VDR), VDR (gene 7421) (P11473 whole entry, looked up, the tested form may be a part): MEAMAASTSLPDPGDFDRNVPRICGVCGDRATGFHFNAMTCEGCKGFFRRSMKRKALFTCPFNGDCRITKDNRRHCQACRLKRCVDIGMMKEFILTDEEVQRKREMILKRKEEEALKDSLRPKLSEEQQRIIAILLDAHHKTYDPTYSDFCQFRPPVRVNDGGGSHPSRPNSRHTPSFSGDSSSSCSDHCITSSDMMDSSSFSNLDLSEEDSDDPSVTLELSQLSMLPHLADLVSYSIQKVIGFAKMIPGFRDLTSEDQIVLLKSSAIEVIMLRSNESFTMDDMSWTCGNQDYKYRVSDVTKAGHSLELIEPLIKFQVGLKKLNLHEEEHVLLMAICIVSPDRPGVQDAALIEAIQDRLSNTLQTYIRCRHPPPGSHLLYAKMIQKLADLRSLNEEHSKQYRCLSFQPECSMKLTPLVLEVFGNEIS
Chain of human RAR-related Orphan Receptor beta (RORb), RORB (gene 6096) (Q92753 whole entry, looked up, the tested form may be a part): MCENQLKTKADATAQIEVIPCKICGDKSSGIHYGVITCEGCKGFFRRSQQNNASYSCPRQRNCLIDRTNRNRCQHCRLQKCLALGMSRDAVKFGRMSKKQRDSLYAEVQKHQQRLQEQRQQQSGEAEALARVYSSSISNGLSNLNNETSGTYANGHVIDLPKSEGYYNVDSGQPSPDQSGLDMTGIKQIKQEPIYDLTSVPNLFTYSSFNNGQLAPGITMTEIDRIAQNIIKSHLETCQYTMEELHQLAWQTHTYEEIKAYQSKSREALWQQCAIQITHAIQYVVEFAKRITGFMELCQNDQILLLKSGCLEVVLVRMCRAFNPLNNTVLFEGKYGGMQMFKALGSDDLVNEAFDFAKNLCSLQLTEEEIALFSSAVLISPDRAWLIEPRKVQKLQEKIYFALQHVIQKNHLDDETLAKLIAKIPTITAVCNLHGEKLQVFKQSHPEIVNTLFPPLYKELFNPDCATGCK
Chain of human RAR-related Orphan Receptor gamma (RORg), RORC (gene 6097) (P51449 whole entry, looked up, the tested form may be a part): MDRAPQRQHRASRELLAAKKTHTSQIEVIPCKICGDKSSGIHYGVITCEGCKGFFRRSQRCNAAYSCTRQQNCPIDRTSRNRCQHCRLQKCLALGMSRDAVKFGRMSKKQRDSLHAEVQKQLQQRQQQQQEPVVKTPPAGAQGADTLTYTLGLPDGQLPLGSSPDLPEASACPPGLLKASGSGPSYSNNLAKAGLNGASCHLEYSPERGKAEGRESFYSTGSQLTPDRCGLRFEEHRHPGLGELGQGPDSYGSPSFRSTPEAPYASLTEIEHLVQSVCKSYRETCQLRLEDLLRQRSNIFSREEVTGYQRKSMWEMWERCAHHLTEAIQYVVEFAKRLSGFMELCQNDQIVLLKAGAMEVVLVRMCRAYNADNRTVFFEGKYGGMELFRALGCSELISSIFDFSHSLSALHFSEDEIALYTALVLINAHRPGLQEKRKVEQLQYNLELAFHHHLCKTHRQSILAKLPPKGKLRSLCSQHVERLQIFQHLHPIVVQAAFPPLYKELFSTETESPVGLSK
Chain of E-selectin (Homo sapiens) (P16581 whole entry, looked up): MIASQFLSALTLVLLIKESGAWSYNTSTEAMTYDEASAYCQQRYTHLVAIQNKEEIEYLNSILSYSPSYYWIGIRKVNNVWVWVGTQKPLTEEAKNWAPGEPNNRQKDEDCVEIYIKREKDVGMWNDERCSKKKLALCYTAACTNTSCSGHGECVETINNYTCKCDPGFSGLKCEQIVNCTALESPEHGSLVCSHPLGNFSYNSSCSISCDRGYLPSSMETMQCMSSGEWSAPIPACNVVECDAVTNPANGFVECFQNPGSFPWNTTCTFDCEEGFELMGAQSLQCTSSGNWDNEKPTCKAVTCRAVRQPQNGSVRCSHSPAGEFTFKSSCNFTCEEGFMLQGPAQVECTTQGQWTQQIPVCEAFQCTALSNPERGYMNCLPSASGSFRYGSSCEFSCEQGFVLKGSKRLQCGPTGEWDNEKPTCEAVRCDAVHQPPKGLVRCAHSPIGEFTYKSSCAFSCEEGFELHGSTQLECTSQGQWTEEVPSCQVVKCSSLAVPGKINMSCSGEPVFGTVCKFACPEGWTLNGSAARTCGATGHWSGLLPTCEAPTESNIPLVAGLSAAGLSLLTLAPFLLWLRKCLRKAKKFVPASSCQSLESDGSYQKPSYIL
Chain of human Thyroid Receptor alpha (THRa1), THRA (gene 7067) (P10827 whole entry, looked up, the tested form may be a part): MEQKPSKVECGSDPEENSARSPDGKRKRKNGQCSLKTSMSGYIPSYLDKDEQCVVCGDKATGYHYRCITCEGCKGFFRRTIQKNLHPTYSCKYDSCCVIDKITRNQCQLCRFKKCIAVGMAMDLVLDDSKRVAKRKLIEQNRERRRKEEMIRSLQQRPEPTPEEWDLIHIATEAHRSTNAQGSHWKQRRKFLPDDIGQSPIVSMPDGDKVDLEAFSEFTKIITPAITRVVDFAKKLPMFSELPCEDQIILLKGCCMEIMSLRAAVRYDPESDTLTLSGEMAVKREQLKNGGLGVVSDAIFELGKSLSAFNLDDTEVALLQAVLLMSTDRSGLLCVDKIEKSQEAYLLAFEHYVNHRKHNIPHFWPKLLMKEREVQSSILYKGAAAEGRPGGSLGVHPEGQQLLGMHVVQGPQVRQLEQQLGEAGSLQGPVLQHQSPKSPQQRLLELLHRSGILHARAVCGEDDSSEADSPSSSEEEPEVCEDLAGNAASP

SMILES: Nc1ccc(-c2ccc(N)cc2)cc1
- outcome [1]: inactive
- outcome [2]: inactive
- AC50 [3]: 27.5 µM (active)
- outcome [4]: inactive
- outcome [5]: inactive
- outcome [6]: inactive
- outcome [7]: inactive
- outcome [8]: inactive
- outcome [9]: inactive
- outcome [10]: inactive
- outcome [11]: inactive
- outcome [12]: inactive
- outcome [13]: inactive
- outcome [14]: inactive
- outcome [15]: inactive
- outcome [16]: inactive

SMILES: NS(=O)(=O)C(F)(F)C(F)(F)C(F)(F)C(F)(F)C(F)(F)C(F)(F)C(F)(F)C(F)(F)F
- outcome [1]: inactive
- outcome [17]: inactive
- outcome [2]: inactive
- outcome [3]: inactive
- outcome [18]: inactive
- AC50 [4]: 32.5 µM (active) and 56.3 µM (active) and 49.4 µM (active)
- AC50 [5]: 43.9 µM (active) and 42.4 µM (active)
- outcome [5]: inactive
- AC50 [6]: 34.4 µM (active) and 47.7 µM (active) and 48.9 µM (active)
- AC50 [7]: 24.8 µM (active) and 37.8 µM (active) and 11.1 µM (active)
- AC50 [8]: 27.1 µM (active) and 42.6 µM (active) and 44.3 µM (active)
- AC50 [9]: 32.8 µM (active) and 47.7 µM (active) and 53.4 µM (active)
- AC50 [10]: 33.3 µM (active) and 51.2 µM (active) and 47.8 µM (active)
- AC50 [12]: 30.8 µM (active) and 44.1 µM (active) and 43.6 µM (active)
- AC50 [13]: 13.4 µM (active) and 7.12 µM (active) and 7.29 µM (active)
- AC50 [19]: 37.5 µM (active)
- AC50 [14]: 27.6 µM (active) and 43.9 µM (active) and 45.9 µM (active)
- AC50 [15]: 26.8 µM (active) and 44.2 µM (active) and 47.6 µM (active)
- AC50 [16]: 25.8 µM (active) and 51.3 µM (active)

SMILES: O=C(O)C(F)(F)C(F)(F)C(F)(F)C(F)(F)C(F)(F)C(F)(F)C(F)(F)C(F)(F)F
- outcome [1]: inactive
- outcome [17]: inactive
- outcome [2]: inactive
- AC50 [3]: 13.3 µM (active) and 41.1 µM (active) and 26.3 µM (active)
- outcome [18]: inactive
- outcome [4]: inactive
- AC50 [5]: 35 µM (active) and 49.9 µM (active) and 46.6 µM (active)
- AC50 [6]: 54.7 µM (active)
- outcome [6]: inactive
- outcome [7]: inactive
- AC50 [8]: 57.3 µM (active) and 55 µM (active)
- outcome [8]: inactive
- outcome [9]: inactive
- outcome [10]: inactive
- outcome [11]: inactive
- AC50 [12]: 54.3 µM (active) and 51.6 µM (active)
- outcome [12]: inactive
- AC50 [13]: 52.4 µM (active) and 50.9 µM (active)
- outcome [13]: inactive
- outcome [19]: inactive
- outcome [14]: inactive
- AC50 [15]: 44 µM (active) and 46.1 µM (active)
- outcome [15]: inactive
- AC50 [16]: 34.8 µM (active) and 49.8 µM (active)
